Records with an inconclusive call do not appear. Activity calls are given as the source filed them. Unless noted, the limit is not given here; nearly all actives have AC50 up to about 26 µM.

Assay [1] is described as follows: growth inhibition of DIPG glioma cells, dose response, cell-based, SU-DIPG-XVII, MIPE5.0, CellTiter-Glo, qHTS (AID 1347060).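 As to AC50: cells exposed to compound for 48 hours before viability readout.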 The note with it: SU-DIPG-XVII viability, CellTiter-Glo ATP luminescence.
Assay [2] can be described thus: growth inhibition of DIPG glioma cells, dose response, cell-based, SU-DIPG-XIII, MIPE4.0, CellTiter-Glo, qHTS (AID 1347061; cut-off not given, nearly all actives have AC50 up to about 37 µM;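 also: cells exposed to compound for 48 hours before readout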). The note with it: SU-DIPG-XIII viability, CellTiter-Glo ATP luminescence. (In general: ATP-based viability assays read luminescence as a measure of living cells.)
Assay [3] can be described thus: growth inhibition of DIPG glioma cells, dose response, cell-based, JHH-DIPG-1, MIPE4.0, CellTiter-Glo, qHTS (AID 1347062; cut-off not given, nearly all actives have AC50 up to about 27 µM;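 as to AC50: cells exposed to compound for two days before readout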). Particulars: JHH-DIPG-1 viability, CellTiter-Glo ATP luminescence.
Assay [4] can be described thus: growth inhibition of DIPG glioma cells, dose response, cell-based, SU-DIPG-IV, MIPE4.0, CellTiter-Glo, qHTS (AID 1347063; cut-off not given, nearly all actives have AC50 up to about 30 µM;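 also: compound exposure lasted 48 hours before the viability readout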). The note with it: SU-DIPG-IV viability, CellTiter-Glo ATP luminescence.
Assay [5] in a line: growth inhibition of DIPG glioma cells, dose response, cell-based, SU-DIPG-XIII, MIPE5.0, CellTiter-Glo, qHTS (AID 1347064; cut-off not given, nearly all actives have AC50 up to about 23 µM;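 also: cells exposed to compound for 48 hours before the viability read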). Particulars: SU-DIPG-XIII viability, CellTiter-Glo ATP luminescence.
Assay [6] can be described thus: viability loss in pontine glioma line – cell-based, SU-DIPG-XXV, MIPE5.0, CellTiter-Glo, qHTS, dose response (AID 1347065).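 Also: cells exposed to compound for 48 hours before ATP readout.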 The note with it: CellTiter-Glo ATP luminescence.
A short description of assay [7]: JHH-DIPG-1 glioma cell viability, MIPE5.0 library, CellTiter-Glo luminescence, qHTS (AID 1347067).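 Also: cells exposed to compound for 48 hours before readout.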 Particulars: JHH-DIPG-1 glioma viability, CellTiter-Glo ATP luminescence.
A short description of assay [8]: SU-DIPG-XXV glioma cell viability, MIPE5.0 library, qHTS (AID 1347068; cut-off not given, nearly all actives have IC50 up to about 30 µM;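 as to IC50: cells exposed to compound for 48 hours before viability readout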). In general terms: Quantitative high-throughput screening tests each substance at several concentrations.
A short description of assay [9]: modifiers of HSF1 nuclear foci, imaging, Selleck Cancer Library (AID 1347162; in the data active = plate-normalised HSF1 focus index below about 0.46). Particulars: human cells, at 10 µM; SSMD: measured here: HSF1 foci SSMD mean; cell count: measured here: cell number; plate-normalised HSF1 focus index: stronger effect = lower value.
The nature of assay [10]: SU-DIPG-VI glioma cell viability, MIPE4.0 library, CellTiter-Glo luminescence, qHTS (AID 1347066; cut-off not given, nearly all actives have AC50 up to about 30 µM;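 also: cells exposed to compound for 48 hours before readout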). The note with it: CellTiter-Glo ATP luminescence.
Assay [11] can be described thus: LFS_MB_P medulloblastoma growth inhibition, cell-based, chromothripsis tumors, cisplatin or BGB combos (AID 1671449; in the data active = inhibition above about 80%;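 also: cells exposed for 96 hours; 0% = vehicle DMSO and 100% = killing by high DMSO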). The note with it: LFS_MB_P medulloblastoma cells.
Assay [12] is described as follows: HDN33 neuroblastoma growth inhibition, cell-based, chromothripsis tumors, cisplatin or BGB combos (AID 1671450; in the data active = inhibition above about 80%;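 also: cells exposed to compound for four days; 0% = vehicle DMSO and 100% = cell killing by high DMSO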). The note with it: HDN33 neuroblastoma cells, stronger effect = higher value.
A short description of assay [13]: ICB984 medulloblastoma cell growth inhibition, synergistic combos for chromothripsis tumors, cisplatin or BGB combos (AID 1671451; call rule not given here;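 also: cells exposed for 96 hours before readout; 0% = vehicle DMSO and 100% = killing by high DMSO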). Particulars: ICB984 medulloblastoma cells, drug combinations, stronger effect = higher value.
Assay [14] can be described thus: HTB85 osteosarcoma cell growth inhibition, synergistic combos for chromothripsis tumors, BGB or cisplatin IC20 combos (AID 1671453; in the data active = inhibition above about 80%;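 also: cells exposed for 96 hours before readout; 0% = vehicle DMSO and 100% = high DMSO killing control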). Particulars: HTB85 osteosarcoma cells, drug combinations, stronger effect = higher value.
A short description of assay [15]: MDA-MB-436 breast carcinoma cell growth inhibition, synergistic combos for chromothripsis tumors, BGB or cisplatin combos (AID 1671458; call rule not given here;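 also: cells exposed for 96 hours; 0% = vehicle DMSO and 100% = killing by high DMSO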). The note with it: MDA-MB-436 breast carcinoma growth inhibition, drug combinations, stronger effect = higher value.
A short description of assay [16]: growth inhibition of BT084 medulloblastoma cells, cell-based, ICGC_MB145, cisplatin and BGB IC40 combos (AID 1671461; in the data active = inhibition above about 80%;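 also: cells exposed to drugs for 96 hours; 0% = vehicle DMSO and 100% = high DMSO full killing control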). The note with it: drug combinations, stronger effect = higher value.
The nature of assay [17]: growth inhibition of RCMB18 medulloblastoma cells, cell-based, cisplatin and BGB IC40 combos (AID 1671462; in the data active = inhibition above about 80%;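 also: cells exposed to compound for four days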). Particulars: stronger effect = higher value.
Assay [18] can be described thus: survival rescue of mitochondrial mutant cells in low glucose, primary screen, MELAS cybrids, Rieske KO mouse fibroblasts, CellTiter-Glo (AID 1508586;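 active = mean z-score across replicates of 1.96 or higher in either the MELAS or the Rieske mutant cell line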;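 also: z relative to plate mean and SD of compound and empty wells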).
Assay [19] can be described thus: sensitizers of A549 cells to miR-34 induction, primary screen, imaging, A549 dox-inducible miR-34, nuclei and caspase counts (AID 1347080;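 active = compounds whose cell count with miR-34 switched on is under 0.7 times the count with it off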). Particulars: A549 miR-34 inducible, Hoechst nuclei count, 48 h.
Setting [20] is: MELAS cybrid survival, CellTiter-Glo 48 h, stronger effect = higher value.
Setting [21] is: Rieske KO mouse fibroblast survival, CellTiter-Glo 72 h.

`Cc1ccc(C(=O)Nc2cccc(C(F)(F)F)c2)cc1-c1ccc2nc(NCCN3CCOCC3)ncc2c1`: the concentration at half-maximal activity (AC50) was 2350 nM (active) in [1]; 6620 nM (active) in assay [2]; 6620 nM (active) in assay [3]; 4690 nM (active) in assay [4]; 3720 nM (active) in assay [5]; 2090 nM (active) in assay [6]. The AC50 in assay [7] is 2950 nM (active).

`COc1ccc2c3n(c(=NC(=O)c4cccnc4)nc2c1OC)CCN3`: the AC50 in [1] is 1050 nM (active); in assay [2], 13200 nM (active); in [3], 8330 nM (active); in assay [4], 1050 nM (active); in assay [5], 742 nM (active); in assay [6], 590 nM (active). Besides, in assay [8], the call was inactive. In addition, in [9], the SSMD is -0.125. The molecule also showed a cell count in assay [9] of 7610. For the same molecule, the plate-normalised HSF1 focus index in assay [9] was 0.991 (inactive).

Take `C=C1C(=O)OC(CCCCCCCC)C1C(=O)O` (configuration not stated): the outcome in assay [1], in assay [2], in assay [3], in assay [4], in [6] and in assay [10] was inactive. For the same molecule, the result in assay [7] and in assay [8] was inactive.

Take `Cc1ccc([N+](=O)[O-])cc1S(=O)(=O)N(C)/N=C/c1cnc2ccc(Br)cn12`: the AC50 in [1] is 132 nM (active); in assay [2], 20.9 nM (active); in assay [3] it was 33.2 nM (active); in assay [4], 23.5 nM (active); in [6] it was 118 nM (active); in assay [10] it was 132 nM (active). Moreover, the half-maximal activity concentration (AC50) in assay [7] was 166 nM (active). Also, the IC50 in [8] was 235 nM (active). Further, the SSMD in assay [9] is 7.37. Further, the cell count in [9] is 7410. Also, the plate-normalised HSF1 focus index in [9] is 1.46 (inactive). The inhibition is -21.6% (inactive) in assay [11] (at 0.5 µM, stronger effect = higher value); -7.86% in [11] (measured here: combination with BGB IC20, at 0.005 µM); -33.9% in [11] (measured here: combination with BGB IC40, at 0.005 µM); -17.7% in assay [11] (measured here: combination with BGB IC40, at 0.05 µM); -8.16% in assay [11] (measured here: combination with cisplatin, at 0.5 µM, stronger effect = higher value); 118% in assay [11] (measured here: combination with cisplatin, at 5 µM, stronger effect = higher value). The inhibition in assay [12] (BGB combo, at 5 µM) was 98.8%; in [12] (at 0.5 µM) it was 82.5% (active); in assay [12] (cisplatin combo, at 5 µM) it was 99.4%; in assay [12] (measured here: with BGB IC20 combination, at 0.5 µM), 82.3%; in assay [12] (measured here: with cisplatin IC20 combination, at 0.5 µM), 89%; in [12] (single agent, at 5 µM) it was 99.6%. For the same molecule, the inhibition was 93.2% in assay [13] (BGB IC20 combo, at 0.005 µM); 89.9% in assay [13] (BGB IC40 combo, at 0.005 µM); 99.2% in assay [13] (BGB IC40 combo, at 0.05 µM); -28.7% (inactive) in assay [13] (at 0.5 µM); 99.2% in assay [13] (cisplatin combo, at 0.05 µM); -32.2% in [13] (cisplatin combo, at 0.5 µM). For the same molecule, the inhibition in [13] (cisplatin combo, at 5 µM) is -58%; in assay [13] (measured here: 5 uM single agent, at 5 µM), -16.2%; in assay [14] (at 0.5 µM), 84.8% (active); in assay [14] (measured here: with BGB IC20, at 0.5 µM) it was 92.6%; in assay [14] (measured here: with BGB IC20, at 5 µM), 100%; in [14] (measured here: with cisplatin IC20, at 0.5 µM), 90.8%. Also, the inhibition in assay [14] (measured here: with cisplatin IC20, at 5 µM) is 99.6%; in [14] (single agent, at 5 µM), 99.9%; in assay [15] (at 0.5 µM) it was 77.8% (inactive); in [15] (measured here: BGB combination, at 0.5 µM), 73.3%; in [15] (measured here: BGB combination, at 5 µM), 54%; in assay [15] (measured here: cisplatin combination, at 0.5 µM), 77.3%. Further, the inhibition was 74.2% in assay [15] (measured here: cisplatin combination, at 5 µM); 17.8% (inactive) in assay [16] (at 0.5 µM); 8.05% in assay [16] (cisplatin combination, at 0.5 µM); -42.9% in assay [16] (cisplatin combination, at 5 µM); 16.7% in assay [16] (measured here: BGB IC40 combination 0.05 uM, at 0.05 µM); -25% in assay [16] (single agent, at 5 µM). Besides, the inhibition in assay [17] (at 0.5 µM) was 68.3% (inactive); in assay [17] (cisplatin combo, at 5 µM), 59.8%; in [17] (measured here: BGB IC40 combination, at 0.05 µM) it was -12.7%; in assay [17] (measured here: combination with cisplatin, at 0.5 µM), 58.3%; in [17] (single agent, at 5 µM), 76.8%.

In the case of `CC(C)Nc1cc(C(F)(F)F)cc2nc(NC(=O)c3cccnc3)nn12`, the molecule was classed as inactive in assay [1], in assay [2], in assay [3], in [4], in [6] and in assay [10]. Moreover, the call in [7] and in assay [8] was inactive.

For `CC[C@H](/C=C/[C@@H](C)[C@H]1CC[C@H]2[C@@H]3CC=C4C[C@@H](O)CC[C@]4(C)[C@H]3CC[C@]12C)C(C)C`, the call in assay [1], in assay [2], in assay [3], in [4], in [6] and in assay [10] was inactive. The molecule was called inactive in assay [7] and in assay [8].

In the case of `COc1ccc(OC)c(-c2nnc3ccc(-c4ccc(OC)c(O[C@@H]5CCOC5)c4)nn23)c1`, the AC50 in assay [1] is 2950 nM (active); in [2], 26400 nM (active); in assay [3] it was 7430 nM (active); in [4], 14800 nM (active); in assay [6], 2630 nM (active); in [10], 11800 nM (active).

On to `CC1(C)O[C@@H]2C[C@H]3[C@@H]4CCC5=CC(=O)C=C[C@]5(C)[C@H]4[C@@H](O)C[C@]3(C)[C@]2(C(=O)CO)O1`, for which the outcome in assay [1], in assay [2], in [3], in assay [4], in assay [6] and in assay [10] was inactive. The molecule was called inactive in assay [8]. Besides, the results for the z-score in [18] (setting [20]) and in assay [18] (setting [21]) were -0.574 (inactive) and 0.349, respectively.

For `O=C(Nc1cccc(Nc2ncc(Br)c(NCCc3cnc[nH]3)n2)c1)N1CCCC1`, the AC50 in assay [1] was 4170 nM (active); in assay [2], 16600 nM (active); in assay [3], 16600 nM (active); in [4] it was 16600 nM (active); in assay [6], 1660 nM (active); in assay [10], 14800 nM (active). Moreover, in assay [7], the AC50 is 3720 nM (active). For the same molecule, in [8], the call was inactive. Further, the fold change in [19] (stronger effect = lower value, cell number ratio, induced over uninduced) is 0.952 (inactive); in assay [19] (measured here: relative caspase fold change +Dox/-Dox) it was 0.914. Besides, the cell count in [19] (measured here: total cells with miR-34 induction, stronger effect = lower value) amounted to 2420; in [19] (measured here: total cells without miR-34 induction), 2540. Besides, the figures for the z-score in assay [18] (setting [20]) and in [18] (setting [21]) were -0.631 (inactive) and 0.495, respectively.

For orientation: AC50 means the concentration giving half of the maximal activity seen. As a reminder, the IC50 is the midpoint of a concentration-inhibition curve. As a reminder, the inhibition is the drop in the measured response relative to a control, in per cent.
